Pol beta inh: inhibitors of human DNA polymerase beta. Potency, µM (series often up to 114 µM), inactives show top-dose activity change, negative = inhibition, most hits filed as inhibitors. Pol beta primer extension/strand displacement, fluorescence kinetic. actives 1.3% (n = 340,000); further: potency means the concentration at half of the fitted maximal effect; on the % scale 0 is the no-effect control and ±100 the full control effect
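Homogeneous kinetic assay of primer extension and strand displacement by 10 nM Pol beta, preincubated 15 min at room temperature with compound before 50 nM substrate (final) was added. Read at 0 and 10 min; four-parameter Hill fit.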
Pol iota inh: DNA polymerase iota (human) inhibition. AID 588590. actives 1% (n = 390,000). Pol iota fluorescent replication assay, 10 min. Potency, µM (highest dose often 115 µM), for the others: top-dose activity, negative = inhibition, hits mostly inhibitors. Q9UNA4; further: potency means the concentration at half of the fitted maximal effect
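Fluorescent replication assay read twice, at 0 min and 10 min after adding 50 nM (final) substrate. Enzyme (10 nM) and compounds were first incubated 15 min at room temperature; enzyme-free buffer wells were negative controls.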
WRN helicase inh: WRN helicase (human) inhibition; actives 0.46% (n = 360,000); Potency, µM (top dose mostly 114 µM), without a hit: top-dose activity change, negative = inhibition, most hits filed as inhibitors; WRN helicase unwinding, fluorescent forked duplex, kinetic; Q14191; further: potency means the concentration at half of the fitted maximal effect; on the % scale 0 is the no-effect control and ±100 the full control effect; nearly all actives have a fitted effect of over 55% in size
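Primary qHTS, 1536-well format. 20 nM WRN + compound, 15 min RT; start with 100 nM forked fluorophore/quencher duplex, 2 mM ATP (final); kinetic read ex 525/em 598 nm.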
Pol kappa inh-1: DNA polymerase kappa (human) inhibition. Potency, µM (top dose mostly 107 µM), inactives show top-dose activity, negative = inhibition, most hits filed as inhibitors. AID 588579. purified Pol kappa, fluorescent DNA synthesis assay, 10 min. actives 0.53% (n = 400,000). Q9UBT6; further: potency means the concentration at half of the fitted maximal effect; on the % scale 0 is the no-effect control and ±100 the full control effect
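Pol kappa 10 nM + cpd, 15 min RT; start w/ substrate 50 nM final; fluorescence kinetic read, 0 and 10 min. Neg ctrl: buffer, no enzyme.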
Pol eta inh-1: blocks human DNA polymerase eta activity; Q9Y253; recombinant Pol eta, fluorescent DNA replication assay; Potency, µM (series often up to 114 µM), without a hit: at the top dose activity change, negative = inhibition, actives largely listed as inhibitors; actives 1.2% (n = 390,000); AID 588591; further: potency means the concentration at half of the fitted maximal effect; on the % scale 0 is the no-effect control and ±100 the full control effect
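Pol eta (10 nM) was preincubated with compounds for 15 min at room temperature, after which fluorescent replication substrate (50 nM final) was added to start the reaction. Fluorescence was read kinetically at 0 and 10 min.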
L3MBTL1 inh: blocks human L3MBTL1. Potency, µM (doses to about 57.1 µM), inactives show top-dose activity, negative = inhibition, hits mostly inhibitors. AlphaScreen L3MBTL1–H3K9me1 peptide binding. actives 0.66% (n = 230,000). Q9Y468. AID 485360; further: potency means the concentration at half of the fitted maximal effect; on the % scale 0 is the no-effect control and ±100 the full control effect; nearly all actives have a fitted effect of over 60% in size
Target sequence (Q9Y468 whole entry, looked up): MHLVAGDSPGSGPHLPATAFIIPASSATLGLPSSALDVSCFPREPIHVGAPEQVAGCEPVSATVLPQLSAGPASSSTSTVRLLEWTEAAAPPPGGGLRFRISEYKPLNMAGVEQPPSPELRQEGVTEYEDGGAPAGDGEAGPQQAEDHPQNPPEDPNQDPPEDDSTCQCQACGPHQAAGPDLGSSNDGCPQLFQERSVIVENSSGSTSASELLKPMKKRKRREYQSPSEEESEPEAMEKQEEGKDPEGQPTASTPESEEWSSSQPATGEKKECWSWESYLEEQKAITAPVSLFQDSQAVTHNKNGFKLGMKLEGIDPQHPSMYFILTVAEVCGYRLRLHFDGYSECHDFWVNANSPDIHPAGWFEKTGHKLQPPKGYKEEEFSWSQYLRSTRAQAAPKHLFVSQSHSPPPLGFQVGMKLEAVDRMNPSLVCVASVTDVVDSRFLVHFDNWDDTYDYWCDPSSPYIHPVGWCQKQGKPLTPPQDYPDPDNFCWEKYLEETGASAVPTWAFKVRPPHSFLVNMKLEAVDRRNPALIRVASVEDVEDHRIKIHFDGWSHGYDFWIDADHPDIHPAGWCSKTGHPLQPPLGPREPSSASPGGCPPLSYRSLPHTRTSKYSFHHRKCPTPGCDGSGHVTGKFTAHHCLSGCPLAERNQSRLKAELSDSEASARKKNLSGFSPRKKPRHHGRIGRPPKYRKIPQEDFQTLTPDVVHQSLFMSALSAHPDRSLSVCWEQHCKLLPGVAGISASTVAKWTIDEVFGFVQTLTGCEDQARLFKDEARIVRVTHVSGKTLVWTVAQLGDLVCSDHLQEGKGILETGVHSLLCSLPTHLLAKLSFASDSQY
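L3MBTL1 50 nM + b-AHA-H3(1-15)K9me1 75 nM, 30 min RT; compound added, 30 min RT; streptavidin donor/Ni-chelate acceptor beads 10 ug/mL each final, 30 min RT dark; AlphaScreen read.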
GALK inh confirm: galactokinase (human) inhibition, confirmation. shares compounds with Pol eta inh-1. purified GALK, Kinase-Glo ATP depletion luminescence. actives 70% (n = 150). Potency, µM (highest dose often 115 µM), for inactives: at the highest dose activity, negative = inhibition, actives largely listed as inhibitors
Redox cycling: redox cycling activity in phenol red-HRP assay | shares compounds with Pol eta inh-1 | Phenol red-HRP H2O2 redox cycling, absorbance 600 nm | Potency, µM (doses to about 115 µM), for the others: top-dose activity change, negative = H2O2 signal, actives largely listed as inhibitors | actives 40% (n = 150) | AID 2035
HEK293 viability: counter-screen for GALK inhibitors: HEK293 cell cytotoxicity. shares compounds with Pol eta inh-1. HEK-293 viability, ATP luminescence (CellTiter-Glo), 24/48 h. Potency, µM (top dose mostly 46.1 µM), without a hit: top-dose activity change, negative = cytotoxicity, actives largely listed as inhibitors. actives 10% (n = 170). AID 2547; further: potency means the concentration at half of the fitted maximal effect; on the % scale 0 is the no-effect control and ±100 the full control effect
Pol kappa inh-2: confirmation of human DNA polymerase kappa inhibitors; Potency, µM, hits mostly inhibitors; AID 720501; purified Pol-kappa, fluorescent strand-displacement substrate; shares compounds with Pol eta inh-1; actives 76% (n = 920); further: potency means the concentration at half of the fitted maximal effect
Pol eta inh-2: confirmation of human DNA polymerase eta inhibitors | actives 64% (n = 2,600) | Potency, µM, hits mostly inhibitors | shares compounds with Pol eta inh-1 | Pol eta primer extension, TAMRA/BHQ fluorescence, 10 min; further: potency means the concentration at half of the fitted maximal effect
An asterisk follows results filed as active; ? = inconclusive; nt = not tested or not shown; [ ] = dose if it differs, or a comment. This is a sample that favours compounds with a hit; in the whole collection about 2.5% have one here. The call rests on the fitted dose curve; in most records, active means well fitted curve in the direction sought with a large enough effect; inconclusive means small, poorly fitted or top-dose-only effect, or another doubt; inactive means no such curve, though single readings can be large; an effect the other way counts as inactive or inconclusive.

SMILES | Pol beta inh | Pol iota inh | WRN helicase inh | Pol kappa inh-1 | Pol eta inh-1 | L3MBTL1 inh | Pol eta inh-2 | others
CC(C)NC(=O)N(C)C[C@H]1Oc2ccc(NS(=O)(=O)c3ccc(Cl)cc3)cc2CC(=O)N([C@@H](C)CO)C[C@@H]1C | nt | 15% | 9% | -18% | -6% | 5% | nt
Cc1ccc(S(=O)(=O)N2[C@@H](c3ccc(Br)cc3)C(C(=O)O)=CC[C@H]2c2ccc(Cl)c(Cl)c2)cc1 | nt | -25% | -20% | -18% | 89µM* | -3% | nt | Pol kappa inh-2=?
CCOc1ccc(N2CC(C(=O)NCCN3C(=O)S/C(=C/c4cccnc4)C3=O)CC2=O)cc1 (stereo not given) | nt | -12% | -6% | -8% | -6% | 1% | nt
CC(=O)Oc1ccc2occ(C(=O)c3ccccc3)c2c1 | nt | -12% | -2% | -20% | -1% | nt | nt
CN1CCN(C(=O)CCCN2C(=O)/C(=C/c3ccccc3)SC2=S)CC1 | 31% | 24% | -5% | -23% | -7% | nt | nt
Cc1ccc(F)c(NC(=O)/C(C#N)=C(\O)c2ccc(C(C)(C)C)cc2)c1 | 89µM* | ? | -2%[11.6 µM] | -7% | 79µM* | 4% | nt | GALK inh confirm=33µM*;Redox cycling=-20%;HEK293 viability=4%
CC(Cc1c[nH]c2ccccc12)C(=O)NCc1ccco1 (stereo not given) | 32µM* | ? | -17% | ? | 20µM* | nt | 30* | Pol kappa inh-2=42*
O=C(CSc1nc(-c2ccccc2)nc2ccc(F)cc12)Nc1cccc(C(=O)O)c1 | ? | ? | -21% | -25% | 79µM* | nt | nt | Pol kappa inh-2=?
CCN(CC)S(=O)(=O)c1ccc(/C=C/C(=O)OCC(=O)NCc2ccco2)cc1 | nt | 35µM* | ? | ? | 16µM* | ? | ? | Pol kappa inh-2=42*
Clc1ccc2[nH]c3c(c2c1)CNCC3 | 3% | 105% | -1% | -7% | -5% | nt | nt
Cc1cccc(N=C2NC(=O)/C(=C/c3cccn3C)S2)c1C | 2% | ? | -8% | -18% | -24% | -7% | nt
COCCNC(=O)C(c1ccc(C)o1)N(CC1CCCO1)C(=O)Cn1nnc2ccccc21 (stereo not given) | -2% | 8% | 5% | -1% | -5% | 1% | nt
Cc1csc(NC(=O)/C=C/c2ccc3c(c2)OCO3)n1 | 14% | 6% | -1% | 2% | -6% | 0% | nt
S=c1[nH]nc(-c2cc(-c3ccco3)[nH]n2)n1-c1ccccc1Cl | ? | ? | 50µM* | ? | 32µM* | ? | ?
CC(/C=N/n1c(-c2ccncc2)n[nH]c1=S)=C\c1ccco1 | -15% | 20µM* | ? | 50µM* | ? | nt | ?
O=c1nc2s/c(=C\c3ccc(-c4ccccc4[N+](=O)[O-])o3)c(=O)n2nc1-c1ccccc1 | 5µM* | 7% | 14µM* | -3% | ? | 2.2µM* | 76*
CN1N=C(C(F)(F)F)CC1=O | -1% | 51% | -30% | -14% | -1% | 15% | nt
CCCOc1ccc(-c2cccc(NS(=O)(=O)c3cccs3)c2)nn1 | 1% | 3% | nt | -6%[60.1 µM] | -16% | nt | nt
CN(C)c1ccc(C2SCCN2C(=O)c2ccc([N+](=O)[O-])cc2)cc1 (stereo not given) | 17% | 16% | -11% | 0% | -12% | -18% | nt
Cc1ccc(/C=C2/SC(=S)N(c3ccc(S(=O)(=O)Nc4nccs4)cc3)C2=O)cc1 | ? | 18µM* | ? | ? | 40µM* | nt | 76*
COc1ccc(CC(=O)Nc2sc3c(c2C(=O)Nc2ccc(C)cc2)CCCCC3)cc1 | ? | -21% | nt | -16% | ? | nt | ? | Pol kappa inh-2=?
Cc1ccc(O)c(N=Cc2cc(Cc3ccccc3)cc([N+](=O)[O-])c2O)c1 | 5.6µM* | ? | ? | ? | 79µM* | -20% | nt | Pol kappa inh-2=67*
Cc1ccc(S(=O)(=O)N(C)c2ccc(C(=O)NCC(c3cccs3)N3CCOCC3)cc2)cc1 (stereo not given) | ? | 26% | -34% | -6% | -2% | nt | nt
O=C(O)CN1C(=O)/C(=C\c2cc(Br)ccc2OCc2ccc(F)cc2)SC1=S | 40µM* | 40µM* | ? | -69% | 40µM* | nt | ?
O=C(O)c1ccc(C=C(c2nc3ccccc3s2)c2nc3ccccc3s2)cc1 | 0% | ? | -24% | -11% | 40µM* | -22% | ?
SMILES | Pol beta inh | Pol iota inh | WRN helicase inh | Pol kappa inh-1 | Pol eta inh-1 | L3MBTL1 inh | Pol eta inh-2 | others
O=C1OC(C(=O)O)Cc2ccccc21 (stereo not given) | 7% | -10% | -6% | -8% | 2% | 3% | nt | GALK inh confirm=-5%;Redox cycling=1%;HEK293 viability=3%
O=C(O)C1Cc2ccccc2CN1C(=O)COc1ccc(Br)cc1 (stereo not given) | 32µM* | ? | -19% | 79µM* | 10µM* | nt | 27*
COc1cc(/C=C/C(=O)c2ccc(NS(=O)(=O)c3ccc(C)cc3)cc2)cc(OC)c1O | -14% | ? | ? | -13% | 10µM* | -14% | ?
CCn1cc(C(=O)O)c(=O)c2cc(F)c(N/N=C/c3ccccc3[N+](=O)[O-])cc21 | ? | 13% | ? | -4% | 5.6µM* | 11% | 43*
C=CCn1cc(C(=O)N2CCN(C)CC2)c(=O)c2cc(S(=O)(=O)N(CC)CC)ccc21 | 20% | 17% | 8% | 3% | -11% | nt | nt
CC(C)c1ccc(CCNC(=O)c2ccc([N+](=O)[O-])cc2)cc1 | 37% | -16% | -7% | 10% | -12% | -2% | nt
O=C(Nc1ccc(F)cc1)Nc1ccc2snnc2c1 | 9% | 8% | nt | -8% | -14% | nt | nt
O=C(O)c1cccc(N/N=C/C2=C(Cl)c3cc(Cl)ccc3SC2)c1 | ? | ? | -17% | -19% | 50µM* | nt | ? | Pol kappa inh-2=?
